The source of these data is PubChem BioAssay AID1224817 (Yan Lab, Georgia Cancer Center, Augusta University, 2016).

Several values for one entry are separate records, joined by “and”; a condition that tells them apart may be missing. Equal entries are not always repeated. Among all 2,000 compounds or so, about 25 (1%) were called active.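 How the source made its calls: active means log2 luciferase ratio at or below -0.5849, meaning signal at two thirds of solvent-only control or lower; inactive means the rest.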 This excerpt belongs to a sample that is enriched for actives.

The test in a line: inhibitors of EIF4E gene expression, primary screen, cell-based, HT1080, luciferase reporter (AID 1224817).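 Further: luciferase reports endogenous eIF4E expression since it is co-expressed from the native EIF4E locus.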 As to conditions: HT1080 EIF4E-luc2 knock-in reporter, 16 h, at 2.5 µM, stronger effect = lower value. In general terms: A reporter such as luciferase makes a cellular process visible.
For `CC1CCC2(O)C3(C)CC4(O)OC2(C1O)C1(O)C3(O)C(OC(=O)c2ccc[nH]2)C(O)(C(C)C)C41C` (stereo not given), the log2 luciferase activity ratio was -0.662 (active) and 0.224 (inactive). The figure for `NC(CSC1c2ccccc2-c2ccccc21)C(=O)O` (stereo not given) is -0.0184 (inactive). The figure for `COC(=O)C1=COC(C)C2CN3CCC4(C(=O)Nc5ccccc54)C3CC12` (stereo not given) is 0.122 (inactive); for `Oc1c(Cl)c(Cl)c(Cl)c(Cl)c1Cl` it is 0.387 (inactive); for `COC1C(O)C(C)OC(OC2C(Oc3cccc4c(O)c5c(=O)oc6ccc(C)c7c(=O)oc(c34)c5c67)OC(C)C(O)C2O)C1O` (stereo not given) it is -0.702 (active) and -0.391 (inactive). The result for `CC(=N\O)/C(C)=N/O.CC(=N\O)/C(C)=N/O.CC(=N\O)/C(C)=N/O.CC(=N\O)/C(C)=N/O.[Cu].[Cu]` reads 0.204 (inactive). Take `COc1cc(CCN)c(OC)c(OC)c1`: the log2 luciferase activity ratio is -0.289 (inactive). The figure for `CC1=CC23C(COC(=O)C24CO4)C(C(=O)O)=CC3C1C` (stereo not given) is -0.125 (inactive); for `O=C(Nc1ccc([As](=O)(O)O)cc1)Nc1cccc(Cl)c1Cl` it is 0.175 (inactive).

Take `CC(=O)c1c(O)c(C)c(O)c(Cc2c(O)c3c(c(C(=O)/C=C/c4ccccc4)c2O)OC(C)(C)C=C3)c1O`: the log2 luciferase activity ratio was -1.16 (active). The figure for `c1ccc(CCN2CCCCCC2)nc1` is 0.334 (inactive); for `CC(Cc1ccc(Cl)cc1Cl)NO` (stereo not given) it is 0.563 (inactive).

`CC[C@](O)(C(=O)O)c1cc2n(c(=O)c1CO)Cc1cc3ccccc3nc1-2`: the log2 luciferase activity ratio is -0.308 (inactive).

With `CC1=C2C(=O)[C@H]3[C@@H](CC=C4C[C@@H](O)CC[C@@]43C)[C@@H]2CC[C@]12O[C@@H]1C[C@H](C)CN[C@H]1[C@H]2C`, the log2 luciferase activity ratio was 0.0474 (inactive). Regarding `O=C(c1ccccc1)C1C(c2ccccc2[N+](=O)[O-])N1C1CCCCC1` (stereo not given), the log2 luciferase activity ratio was -0.136 (inactive). The figure for `Cc1c2ccncc2c(C)c2c1[nH]c1ccccc12` is -1.19 (active). The result for `C[C@]12CC[C@H]3[C@@H](CCC4=CC(=O)CC[C@@H]43)[C@@H]1CC[C@@H]2OC1(O)C(=O)c2ccccc2C1=O` reads -0.175 (inactive). The figure for `CC(=O)O[C@@H]1[C@@H](O)C2=C3[C@]4(C)[C@@H]1C(C)(C)C(=O)C[C@@H]4[C@]3(O)[C@H](OC(C)=O)[C@@]1(C[C@@H]1C)C2=O` is -0.11 (inactive); for `COc1cc2c(cc1OC)C13CCN4C=C5CCOC6CC(=O)N2C1C6C5CC43` (stereo not given) it is 0.124 (inactive) and 0.181 (inactive); for `CCCCCC(O)C1C(=O)OC(C)C(O)/C=C/C=C/C=C/C=C/C=C(\C)C(O)C(O)C(O)CC(O)CC(O)CC(O)CC(O)CC1O` (stereo not given) it is -0.286 (inactive).
